The whole screen tested about 1,400 compounds, of which about 350 (25%) were called active. Inconclusive results (about 2%) are left out. The rule behind the calls is not given here. A selection follows. Entries with a potency or affinity are not part of this list.
Experiment: inhibitors of Clostridioides difficile proliferation – 4-point retest, confirmation (AID 1224921);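 note: plate controls were DMSO wells for no effect and levofloxacin 16 µg/mL wells for full effect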
Conditions: Clostridioides difficile clinical isolate growth, OD600, 24 h, stronger effect = lower value; at 30 µM unless noted

Max activity, inactive:
C[C@@H]1CN([C@@H](C)CO)S(=O)(=O)c2ccc(C#CC3CC3)cc2O[C@H]1CN(C)Cc1ccncc1 53.6%
C[C@@H]1CN([C@@H](C)CO)S(=O)(=O)c2ccc(C3=CCCC3)cc2O[C@H]1CN(C)Cc1ccncc1 8.26%
CCCN1[C@@H]2c3ccc(/C=C/c4ccccc4)c(=O)n3C[C@H]1[C@H](CO)[C@H]2C(=O)NCC1CC1 3.29%
O=C(Nc1ccc2c(c1)[C@@H]1C[C@H](CC(=O)N3CCc4ccccc4C3)O[C@H](CO)[C@@H]1O2)NC1CCCC1 -11.8%
CC(C)[C@H](C)NC(=O)N(C)C[C@@H]1OCc2ccccc2-c2ccccc2C(=O)N([C@H](C)CO)C[C@H]1C -14.1% [at 8 µM]
CCC(=O)Nc1ccc2c(c1)C(=O)N(C)C[C@H](OC)[C@@H](C)CN(C(=O)CN1CCOCC1)[C@H](C)CO2 -15.4% [at 1.95 µM]
CCCNC(=O)Nc1ccc2c(c1)C(=O)N(C)C[C@@H](OC)[C@H](C)CN(CCC(F)(F)F)[C@@H](C)CO2 17.1%
CO[C@@H]1CN(C)C(=O)c2cc(NC(=O)c3cccc(F)c3)ccc2OC[C@H](C)N(C(C)=O)C[C@H]1C -16.4% [at 0.5 µM]
CCCN1C[C@H](C)[C@@H](OC)CN(C)C(=O)c2cc(NC(=O)Nc3ccccc3F)ccc2OC[C@H]1C -17.1% [at 8 µM]
Cc1noc(C)c1NC(=O)N[C@H]1CC[C@@H](CC(=O)Nc2ccc(-c3ccccc3)cc2)O[C@@H]1CO 28.3% [at 35 µM]
O=C(O)C[C@H]1C[C@@H]2c3cc(NC(=O)c4ccc5c(c4)OCO5)ccc3O[C@@H]2[C@H](CO)O1 -10.2% [at 0.5 µM]
CCNC(=O)C[C@H]1CC[C@H](NC(=O)C2CC2)[C@@H](CO)O1 -15.8% [at 8 µM]
CCNC(=O)C[C@H]1CC[C@@H](NC(=O)C2CC2)[C@H](CO)O1 -5.49% [at 1.95 µM]
CO[C@@H]1CN(C)C(=O)c2ccc(NC(=O)Nc3cccc(Cl)c3)cc2OC[C@@H](C)N(C(=O)Nc2c(C)noc2C)C[C@H]1C -7.11% [at 0.5 µM]
C[C@@H]1CN([C@@H](C)CO)S(=O)(=O)c2ccc(C3=CCCCC3)cc2O[C@@H]1CN(C)Cc1ccncc1 54.5%
CCS(=O)(=O)Nc1ccc2c(c1)C(=O)N(C)C[C@H](OC)[C@@H](C)CN(C(C)=O)[C@@H](C)CO2 -9.47% [at 1.95 µM]
CO[C@@H]1CN(C)C(=O)c2cc(NC(C)=O)ccc2OC[C@H](C)N(Cc2nccs2)C[C@H]1C 10.1%
CO[C@H]1CN(C)C(=O)c2cc(NC(C)=O)ccc2OC[C@H](C)N(CC2CCCCC2)C[C@H]1C 16.4%
C[C@@H]1CN([C@H](C)CO)S(=O)(=O)c2ccc(C#CC3(O)CCCC3)cc2O[C@@H]1CN(C)C(=O)Nc1ccc(F)cc1 21.5%
O=C(C[C@@H]1C=C[C@@H](NC(=O)Cc2cccnc2)[C@H](CO)O1)Nc1ccccc1 -12.6%
COc1ccccc1S(=O)(=O)N[C@@H]1C=C[C@H](CC(=O)N2CCCCC2)O[C@H]1CO -12.3% [at 8 µM]
O=C(C[C@@H]1C[C@H]2c3cc(NC(=O)Nc4ccccc4)ccc3O[C@H]2[C@@H](CO)O1)NC1CCCC1 -18%
Cc1ccc(-c2ccc3c(c2)O[C@H](CN(C)Cc2cccnc2)[C@H](C)CN([C@@H](C)CO)S3(=O)=O)cc1 32.9%
CC(=O)N(C)C[C@@H]1Oc2ncc(C#Cc3ccc(F)cc3)cc2C(=O)N([C@H](C)CO)C[C@H]1C 21.7%
CO[C@H]1CN(C)C(=O)c2ccc(NC(=O)Nc3cccc(Cl)c3)cc2OC[C@@H](C)NC[C@@H]1C 37.7%
CO[C@H]1CN(C)C(=O)c2ccc(NC(=O)Nc3cccc(Cl)c3)cc2OC[C@H](C)NC[C@@H]1C -12.1% [at 8 µM]
C[C@@H]1CN([C@H](C)CO)C(=O)c2cc(NC(=O)CCCN(C)C)ccc2O[C@@H](C)CCCCO[C@@H]1CN(C)Cc1ccc(C(F)(F)F)cc1 6.03% [at 35 µM]
C[C@@H]1CN([C@H](C)CO)C(=O)c2cc(NC(=O)Nc3cccc4ccccc34)ccc2O[C@@H](C)CCCCO[C@H]1CN(C)C(=O)c1ccccc1 24.4%
CO[C@@H]1CN(C)C(=O)c2ccc(NC(C)=O)cc2OC[C@@H](C)N(C(=O)CN(C)C)C[C@H]1C -8.17%
CCCC(=O)Nc1ccc2c(c1)C(=O)N(C)C[C@@H](OC)[C@@H](C)CN(Cc1ccc(F)cc1)[C@H](C)CO2 20.9%
COc1ccc(-c2cnc3c(c2)C(=O)N([C@H](C)CO)C[C@H](C)[C@@H](CN(C)Cc2ccc(C(=O)O)cc2)O3)cc1 -17.6% [at 2.1 µM]
CO[C@H]1CN(C)C(=O)c2cc(NC(=O)c3nc4ccccc4s3)ccc2OC[C@H](C)N(Cc2ccncc2)C[C@@H]1C 20%
CCC(=O)N1C[C@@H](C)[C@@H](OC)CN(C)C(=O)c2ccc(NC(=O)Nc3ccccc3)cc2OC[C@H]1C -13.3% [at 1.95 µM]
COCC(=O)N(C)C[C@H]1Oc2cc(C#Cc3ccccc3)ccc2S(=O)(=O)N([C@H](C)CO)C[C@H]1C 35.4%
CCS(=O)(=O)Nc1ccc2c(c1)C(=O)N(C)C[C@@H](OC)[C@@H](C)CN(CC1CCCC1)[C@@H](C)CO2 -10.9% [at 0.5 µM]
Cc1ccc(-c2ccc3c(c2)O[C@@H](CN(C)Cc2cccnc2)[C@@H](C)CN([C@H](C)CO)S3(=O)=O)cc1 26.8%
CN1CCN(C(=O)C[C@@H]2C[C@@H]3c4cc(NC(=O)Cc5ccncc5)ccc4O[C@@H]3[C@H](CO)O2)CC1 13.2%
O=C(N[C@@H]1C=C[C@@H](CC(=O)N2CCOCC2)O[C@@H]1CO)c1cccc(F)c1 -15.3% [at 1.95 µM]
C[C@H](CO)N1C[C@H](C)[C@H](CN(C)C(=O)Nc2ccc(F)cc2)Oc2ncc(-c3cc4ccccc4o3)cc2C1=O 26.1%
COc1ccccc1S(=O)(=O)N[C@H]1C=C[C@@H](CC(=O)N2CCCCC2)O[C@H]1CO -12.3%
COc1ccc(CNC(=O)C[C@H]2C[C@@H]3c4cc(NC(=O)NC5CCCC5)ccc4O[C@@H]3[C@@H](CO)O2)cc1 -9.75%
CO[C@@H]1CN(C)C(=O)c2ccc(NC(=O)C3CCCC3)cc2OC[C@@H](C)NC[C@@H]1C -1.17% [at 1.95 µM]
CO[C@H]1CN(C)C(=O)c2ccc(NC(=O)C3CCCCC3)cc2OC[C@H](C)N(Cc2nccs2)C[C@H]1C 21.8% [at 8 µM]
C[C@@H]1CN([C@H](C)CO)C(=O)c2ccccc2-c2ccccc2CO[C@H]1CN(C)S(=O)(=O)c1ccsc1 29%
C[C@@H]1CN([C@H](C)CO)C(=O)Cc2cc(NS(C)(=O)=O)ccc2O[C@H]1CN(C)Cc1ccccc1 15.9%
COc1ccc(-c2ccc([C@H]3[C@H](C#N)N(C(=O)NC4CCCC4)[C@H]3CO)cc2)cc1 36.8% [at 9 µM]
CO[C@H]1CN(C)C(=O)c2cc(NC(=O)c3cccc(F)c3)ccc2OC[C@H](C)N(C(C)=O)C[C@H]1C -6.58%
Cc1nn(C)cc1NC(=O)C[C@@H]1CC[C@@H]2[C@@H](COc3ccc(NC(=O)Nc4cccc(Cl)c4)cc3C(=O)N2C)O1 10.1%
Cc1ccccc1-c1ccc2c(c1)O[C@H](CN(C)Cc1ccncc1)[C@@H](C)CN([C@H](C)CO)S2(=O)=O 13.6%
CCC(=O)Nc1ccc2c(c1)OC[C@H](C)N(CC1CCCCC1)C[C@H](C)[C@@H](OC)CN(C)C2=O 33.6%
COCC(=O)Nc1ccc2c(c1)OC[C@@H](C)N(Cc1ccccc1F)C[C@@H](C)[C@@H](OC)CN(C)C2=O -4.19%
C[C@@H]1CN([C@H](C)CO)C(=O)c2ccccc2-c2ccccc2CO[C@@H]1CN(C)C(=O)CCN(C)C -7.59% [at 2.1 µM]
COc1ccc(S(=O)(=O)Nc2ccc3c(c2)CC(=O)N([C@@H](C)CO)C[C@H](C)[C@@H](CN(C)CC2CCCCC2)O3)cc1 52.7%
C[C@H](CO)N1C[C@H](C)[C@H](CN(C)CC2CCCCC2)OCCCC[C@H](C)Oc2ccc(NS(=O)(=O)c3ccc(Cl)cc3)cc2C1=O 23% [at 8 µM]
Cc1ccc(S(=O)(=O)Nc2ccc3c(c2)C(=O)N([C@@H](C)CO)C[C@H](C)[C@@H](CN(C)Cc2ccc(C(F)(F)F)cc2)OCCCC[C@@H](C)O3)cc1 32.7% [at 8 µM]
C[C@@H]1CN([C@@H](C)CO)C(=O)Cc2cc(NS(C)(=O)=O)ccc2O[C@H]1CN(C)CC1CCCCC1 14.3%
C[C@@H]1CCCCO[C@H](CN(C)Cc2ccc(C(F)(F)F)cc2)[C@@H](C)CN([C@@H](C)CO)C(=O)c2cc(NS(=O)(=O)c3ccc(Cl)cc3)ccc2O1 24% [at 8 µM]
C[C@@H]1CN([C@H](C)CO)C(=O)Cc2cc(NS(=O)(=O)c3ccccc3)ccc2O[C@@H]1CN(C)Cc1ccc(Cl)c(Cl)c1 30.5% [at 35 µM]
Cc1ccc(S(=O)(=O)Nc2ccc3c(c2)C(=O)N([C@@H](C)CO)C[C@@H](C)[C@H](CN(C)C)OCCCC[C@H](C)O3)cc1 -4% [at 8 µM]
C[C@H]1CN([C@@H](C)CO)C(=O)Cc2cc(NS(=O)(=O)c3ccccc3)ccc2O[C@@H]1CN(C)Cc1ccc(Cl)c(Cl)c1 49.4%
